High-throughput results as filed in PubChem BioAssay.
SW480 rereplic: inducers of DNA re-replication in SW480 colon cancer cells. SW480 DNA re-replication, Hoechst DNA content imaging, 48 h. Potency, µM (highest dose often 46.1 µM), without a hit: at the highest dose re-replication activation, usual class: activators. hit rate 1.8% among 340,000; note: potency is the fitted concentration of half-maximal effect; % of control where 0% means no effect; nearly all actives have a fitted effect of over 55% in size
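Image-based read-out: total Hoechst fluorescence of nuclei (405 nm excitation, 500-530 nm emission), with hits raising the fraction of high-intensity nuclei. SW480 colon cells incubated 48 hr with compounds at 37 C.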
Giardia killer: Giardia lamblia killing; hit rate 0.15% among 340,000; Giardia lamblia trophozoite viability; activity change, % at 7.66 µM, hits read low; AID 540267; in the data active = activity change below about -80%; inconclusive = between about -30% and that limit;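 note: parasites exposed to compound for two days anaerobically before the ATP read; % is set by controls: 0 for no effect and ±100 for the full control effect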
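Media and compound were dispensed first, then trophozoites at 100 cells/well; plates sat 48 hrs at 37 deg C without oxygen before ATP luminescence reagent was added and read after 15-30 min at room temperature.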
RORgamma inh: ROR gamma (mouse) transcription inhibition; P51450; Drosophila S2 Gal4-RORgamma UAS-luciferase reporter, 20 h; Potency, µM (doses to about 53.6 µM), inactives show at the top dose activity change, negative = inhibition, usual class: inhibitors; hit rate 5.4% among 310,000; AID 2551; note: potency is the fitted concentration of half-maximal effect; % is set by controls: 0 for no effect and ±100 for the full control effect; nearly all actives have a fitted effect of over 60% in size
Target sequence (P51450 whole entry, looked up, the tested form may be a part): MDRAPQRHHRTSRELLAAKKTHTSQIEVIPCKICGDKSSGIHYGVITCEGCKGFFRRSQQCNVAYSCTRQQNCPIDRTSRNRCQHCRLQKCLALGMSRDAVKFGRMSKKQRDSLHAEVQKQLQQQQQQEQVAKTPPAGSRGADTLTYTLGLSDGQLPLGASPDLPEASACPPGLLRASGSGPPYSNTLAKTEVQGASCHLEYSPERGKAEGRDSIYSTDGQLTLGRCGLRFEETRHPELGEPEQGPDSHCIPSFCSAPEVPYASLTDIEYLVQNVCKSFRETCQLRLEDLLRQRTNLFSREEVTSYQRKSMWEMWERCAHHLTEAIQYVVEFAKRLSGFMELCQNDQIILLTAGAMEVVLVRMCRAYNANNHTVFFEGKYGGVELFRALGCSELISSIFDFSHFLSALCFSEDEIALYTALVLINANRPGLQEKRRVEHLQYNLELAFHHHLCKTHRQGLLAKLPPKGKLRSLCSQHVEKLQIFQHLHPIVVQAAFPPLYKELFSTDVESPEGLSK
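Drosophila Schneider cells stably carrying a metallothionein-driven Gal4 DBD–ROR gamma fusion and a UAS-Photinus luciferase reporter were exposed to compound for 1 hr, then induced with copper sulfate (700 uM final) for 20 hr at ambient temperature before luminescence reading.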
Gal4-VP16 FLuc: counter-screen for ROR gamma inhibitors: Gal4-VP16 reporter. Drosophila S2 Gal4-VP16 UAS-luciferase, luminescence, 20 h. Potency, µM (series often up to 53.6 µM), inactives show at the highest dose activity, negative = inhibition, most hits filed as inhibitors. hit rate 3.5% among 310,000. AID 2546;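 note: Gal4-VP16 expression switched on by copper sulfate through the metallothionein promoter; potency is the fitted concentration of half-maximal effect; % is set by controls: 0 for no effect and ±100 for the full control effect; nearly all actives have a fitted effect of over 50% in size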
BCR signal inh: inhibitors of chronic active B-cell receptor signaling; hit rate 0.05% among 340,000; ABC-DLBCL IkBa-CBG/CBR reporter, luminescence ratio, 4 h; Potency, µM (doses to about 46.1 µM), without a hit: at the top dose activity change, negative = inhibition, hits mostly inhibitors; active = well fitted inhibition curve with a large enough effect in the signal ratio, with a control signal flat, not every such curve was filed as active; inconclusive = small, poorly fitted or top-dose-only effect, or effect the other way, or a change in a side signal; the % refers to the signal ratio;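 note: potency is the fitted concentration of half-maximal effect; plate controls were basal doxycycline-induced cells for no effect and cells given 10 µM MG132 for full effect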
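Concentration-response series (up to 46 uM) were applied to TMD8 dual-reporter cells for 4 h at 37C with doxycycline. Green/red ratio, after filter-overlap correction, defined %Activity; red signal alone was normalised to basal cells and zero luminescence.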
MCF10A rereplic: inducers of DNA re-replication in MCF 10A breast cells; hit rate 2.9% among 350,000; MCF 10A DNA re-replication, Hoechst nuclear intensity, 48 h; Potency, µM (titrated, usually from 46.1 µM), inactives show at the top dose activity, positive = re-replication, hits mostly activators; note: potency is the fitted concentration of half-maximal effect; % of control where 0% means no effect; nearly all actives have a fitted effect of over 50% in size
* marks the source's active call; other numbers are inactive results; ? = inconclusive; nt = no result given; [ ] = another dose, or the depositor's remark. Sampled rows, rich in hits. Any-hit rate of the full collection: about 8.3%. Unless noted, calls come from the whole dose curve; as a rule, active = well fitted curve in the direction sought with a large enough effect; inconclusive = small, poorly fitted or top-dose-only effect, or another doubt; inactive = no such curve, though single readings can be large; an effect the other way counts as inactive or inconclusive.

SMILES | SW480 rereplic | Giardia killer | RORgamma inh | Gal4-VP16 FLuc | BCR signal inh | MCF10A rereplic
Cc1ccc(NC(=S)NN2CCOCC2)c(C)c1 | -6% | 1 | 11µM* | ? | -9% | -6%
Oc1c(Br)cc(Br)cc1CNc1cnc2ccccc2c1 | 2% | 4 | -2% | -21% | ? | 23µM*
COc1cc(OC)c(OC)cc1/C=C/C(=O)c1ccc(NS(=O)(=O)c2ccc(C)cc2)cc1 | ? | 5 | ? | 5% | ? | 5.8µM*
Cc1cc(C)cc(NC(=S)N(CCN(C)C)C(C)c2cccnc2)c1 (centres undefined) | -5% | -8 | 11µM* | 0%[10 µM] | 9% | 2%
O=C(/C=C/c1ccc(F)cc1)NC(=S)N1CCN(c2ccccn2)CC1 | -1% | -29 | 2.5µM* | 20µM* | ? | 0%
CC[C@H](C)[C@H](NC(=O)[C@H](Cc1ccccc1)NC(=O)[C@H](C)NC(=O)[C@H](CC(=O)O)NC(=O)[C@H](CCCCN)NC(=O)[C@H](CO)NC(=O)[C@@H]1CCCN1C(=O)[C@@H]1CCC(=O)N1)C(=O)NCC(=O)N[C@@H](CC(C)C)C(=O)N[C@@H](CCSC)C(N)=O | nt | nt | 0% | -7% | nt | nt
CC(=O)Nc1sc(N/N=C/c2ccc(O)cc2)nc1-c1ccc(C)cc1 | 8% | 32 | -28% | 3% | ? | ?
CCCNC(=O)NS(=O)(=O)c1ccc(Cl)cc1 | 0% | 2 | -7% | -8% | -2% | 4%
Cc1cccc(NC(=S)N2CCN(S(=O)(=O)c3cccc(F)c3)CC2)c1 | ? | 36 | 11µM* | 1% | -2% | ?
CCc1ccc(C(=O)C(C)OC(=O)Cc2n[nH]c(=O)c3ccccc23)cc1 (centres undefined) | ? | 2 | 4% | 0% | -4% | 15µM*
Cc1cc2ncn(CS(C)(=O)=O)c2cc1C | -10% | -3 | -1% | -3% | 12% | 0%
Cc1ccc(C(=O)NCC(=O)NC2CCCCCC2)cc1 | 0% | 17 | 0% | -6% | 6% | 0%
CCOC(=O)C(=Cc1ccc(-n2ccnc2)cc1)C(=O)OCC | 6.5µM* | -15 | ? | ? | ? | 2.6µM*
Cc1c(N2C(=O)/C(=C/c3ccccc3)SC2=S)c(=O)n(-c2ccccc2)n1C | -1%[9.22 µM] | -14 | 2% | -7% | -15% | 19%
CC(=O)NC(NC(=S)Nc1ccc(N=Nc2ccccc2C)cc1C)C(Cl)(Cl)Cl (centres undefined) | -1% | 10 | 23% | 3% | ? | ?
O=C(Nc1nnc(-c2ccc(Cl)cc2)o1)Nc1ccccc1F | -5% | 0 | -21% | -1% | -10% | -5%
Cc1cccn2c(=O)c3cc(C#N)c(=NC(=O)c4cccs4)n(CCCOC(C)C)c3nc12 | 21µM* | 29 | -10% | -12% | ? | ?
NNC(=O)c1c(O)c2cccc3c2n(c1=O)CCC3 | -5% | -16 | -21% | 2% | 7% | 21µM*
C=CCCC(=O)NC1CCCc2c1cnn2-c1ccccc1F (centres undefined) | 7% | 9 | 15% | 0% | -1% | 0%
O=C(NC(=S)Nc1ccccc1N1CCOCC1)c1ccc([N+](=O)[O-])cc1 | 1% | 8 | 8.9µM* | ? | 0% | 10%
O=S(=O)(Nc1ccc(-c2nnc(SCc3ccc(Cl)cc3)o2)cc1)c1ccccc1 | 7% | -5 | 11% | -18% | ? | 21µM*
Cc1ccccc1Nc1nc(-c2sc(NC(=O)c3cccc(Cl)c3)nc2C)cs1 | nt | nt | 13µM* | ? | ? | nt
Cc1cc(C)nc(Nc2ccccc2F)n1 | 23µM* | 7 | 11% | 0% | 10% | 5%
COc1ccc(/C=C(\C#N)C(=O)OCC(=O)N2CC(C)OC(C)C2)cc1 (centres undefined) | -3% | -5 | -4% | 3% | -2% | -2%
CC1(C)CC2CC(C)(CN2S(=O)(=O)c2ccc(C(=O)Nc3cccc(S(=O)(=O)N4CCOCC4)c3)cc2)C1 (centres undefined) | 0% | 0 | ? | 0.5µM* | 4% | ?
SMILES | SW480 rereplic | Giardia killer | RORgamma inh | Gal4-VP16 FLuc | BCR signal inh | MCF10A rereplic
CC(C)c1ccccc1OCC(=O)Nc1nnc(C2CC2)s1 | -9% | -5 | nt | nt | -6% | ?
Cn1c(=O)c2c(nc(NCc3ccccc3)n2Cc2ccc(F)cc2)n(C)c1=O | nt | nt | ? | 14µM* | ? | nt
O=C(O)c1cc(N2C(=O)CCC2=O)ccc1Cl | 14% | 1 | nt | nt | 7% | ?
COC(=O)CCS(=O)(=O)c1nc(-c2ccccc2)cc(C(F)(F)F)n1 | ? | -10 | 7.1µM* | 5.6µM* | ? | 3.7µM*
CCOc1ccc(Br)cc1C1=CC(=O)C[C@H](c2ccc(OC)cc2)C1 | 7.3µM* | 5 | nt | nt | ? | 2.9µM*
COc1ccc2c(c1)O[C@@H]1c3ccc(OC)cc3OCC21 (some centres undefined) | nt | nt | 25% | -2% | nt | nt
C/C(CCc1ccc2c(c1)OCO2)=N\N=C1\NC(=O)CC(C(=O)Nc2ccccc2F)S1 (centres undefined) | -3% | -5 | 11µM* | ? | -24% | 23%
COc1cccc(CN(C)C(=O)C23CC4CC(CC(C4)C2)C3)c1 | 3% | -1 | -26% | 8% | 8% | 10%
COc1ccc(Cc2nc(=S)[nH][nH]2)cc1Br | ? | -25 | 7.9µM* | ? | -9% | -40%
CCCCN1C(=O)CN(C2CCCCCC2)C(=O)C1c1ccc(OCCC)c(OC)c1 (centres undefined) | nt | nt | nt | nt | -1% | nt
Cc1cc(Br)cc(C)c1NC(=S)NC(=O)CC(C)C | -1% | -12 | 4.5µM* | 7.9µM* | ? | 5%
CN(C(=O)C1CCN(S(=O)(=O)c2ccccc2[N+](=O)[O-])CC1)C1CCCCC1 | 18% | 1 | nt | nt | -5% | ?
COc1ccc(-n2c(N)c(C(=O)NCc3ccco3)c3nc4ccccc4nc32)c(OC)c1 | 2.1µM* | 5 | -32% | -7% | ? | 7.1µM*
CCC(C)C1NC(=O)C(Cc2ccc(O)cc2)NC(=O)C(N)CSSCC(C(=O)N2CCCC2C(=O)NC(CC(C)C)C(=O)NCC(N)=O)NC(=O)C(CC(N)=O)NC(=O)C(CCC(N)=O)NC1=O (centres undefined) | 2% | nt | 1% | 10% | nt | 2%
O=C(NC1CCCC1)c1ccccc1-c1nc2ccccc2[nH]1 | -4% | 1 | 23% | -3% | 3% | 5%
CCCNC1=C(N(C(C)=O)c2cccc(F)c2)C(=O)c2ccccc2C1=O | 5.8µM* | -1 | ? | ? | ? | 0.73µM*
CCN(CC(=O)NCc1cccs1)C(=O)/C=C/c1cc(Br)ccc1OC(F)F | 2% | 8 | nt | nt | 0% | ?
Cn1c(O)c(N=Nc2nc(-c3ccccc3)cs2)c2ccccc21 | -2% | 0 | 1.1µM* | ? | ? | 15%
CS(=O)(=O)c1nc(-c2cccs2)cc(C(F)(F)F)n1 | nt | nt | 2µM* | 4.5µM* | ? | nt
Nc1nc2ccccc2n1C(=O)c1ccccc1 | 27% | ? | 0.63µM* | 5µM* | ? | 6%
CC(O)c1nc2ccc(C(=O)O)cc2[nH]1 (centres undefined) | 26% | -14 | 6% | 1% | -6% | -10%
C=CCOC(=O)C1=C(C)NC(=S)NC1/C=C/c1ccccc1 (centres undefined) | 15µM* | -7 | 2.5µM* | 6.3µM* | ? | -5%
O=C(Nc1ncc(Cc2cccc(Cl)c2)s1)C1CCCO1 (centres undefined) | ? | 8 | ? | 9% | ? | 22%
CCNc1ccc(N=Nc2c(C)n(C)n(-c3ccccc3)c2=O)cc1 | ? | -98* | 10% | -6% | ? | 11%
